PubChem BioAssay AID1345085 (National Center for Advancing Translational Sciences (NCATS), 2018)
Results filed as inconclusive are left out. A number with no mark means an inactive call. Active and inactive are the calls of the source. Calls follow the shape of the dose curve; as a rule, active = well fitted cell-killing curve with a large enough effect; inconclusive = small, poorly fitted or top-dose-only effect, or effect the other way; inactive = no such curve, though single readings can be large or run the other way.

Test system: Jar
Assay: Confirmatory qHTS for gynecologic anti-cancer compounds from libraries of approved drugs and bioactive compounds; also: nearly all actives have a fitted effect of over 55% in size
Settings: gynecologic cancer cell panel viability, ATPlite luminescence, 48 h; series mostly up to 57.6 µM
Summary of the method: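 1,000 cells/well; 16 h pre-incubation 37 C, 5% CO2; pin-transferred cpd in DMSO, 11 conc (1:3), 57.5 uM–0.977 nM; 48 h; ATPlite, 15 min RT; luminescence → IC50.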
% is scaled to controls: 0 for no effect and ±100 for the full control effect; potency is read from the fitted curve at half-maximal effect.

SMILES | activity change, negative = viability loss | Potency
Cc1cnc(CNC(=O)c2c(=O)c3ccc(N4CCCN(C)CC4)nc3n3c2sc2ccccc23)cn1 | 14.2% [at 10.7 µM] | 
CC(C)[C@@H](CS(=O)(=O)C(C)C)N1C(=O)[C@@](C)(CC(=O)O)C[C@H](c2cccc(Cl)c2)[C@H]1c1ccc(Cl)cc1 |  | 2.73 µM (active)
C#C[C@]1(O)CC[C@H]2[C@@H]3CCC4=CC(=O)CC[C@@H]4[C@H]3CC[C@@]21CC |  | inactive
CN1C2CCC1CC(OC(=O)[C@H](CO)c1ccccc1)C2 (stereo partly drawn) |  | inactive
Cc1nc(N)sc1-c1ccnc(Nc2ccc(N3CCOCC3)cc2)n1 |  | 3.85 µM (active)
CC(C)n1c(/C=C/[C@@H](O)C[C@@H](O)CC(=O)O)c(-c2ccc(F)cc2)c2ccccc21 |  | 10.9 µM (active)
Nc1nc(=S)c2[nH]cnc2[nH]1 |  | 9.68 µM (active)
CCC1=CC2CN(C1)Cc1c([nH]c3ccccc13)[C@@](C(=O)OC)(c1cc3c(cc1OC)N(C)[C@H]1[C@@](O)(C(=O)OC)[C@H](OC(C)=O)[C@]4(CC)C=CCN5CC[C@]31[C@@H]54)C2 (stereo partly drawn) |  | 0.133 µM (active)
Cc1csc(NC(=O)c2sc3nc4c(c(C(F)(F)F)c3c2N)CCC4)n1 |  | 3.43 µM (active)
S=c1nc[nH]c2nc[nH]c12 |  | 13.7 µM (active)
Nc1ccc(-c2ccc3ncc4ccc(=O)n(-c5cccc(C(F)(F)F)c5)c4c3c2)cn1 |  | 1.22 µM (active)
O=C(Nc1cccnc1)N1CCC(Cc2cccc(Oc3ccc(C(F)(F)F)cn3)c2)CC1 |  | 9.68 µM (active)
CC1=C(/C=C/C(C)=C/C=C/C(C)=C/C(=O)Nc2ccc(O)cc2)C(C)(C)CCC1 |  | 21.7 µM (active)
CNC(=O)c1ccccc1Nc1nc(Nc2ccc(N3CCOCC3)cc2OC)ncc1Cl |  | 19.3 µM (active)
CCN(CC)CCOc1ccc(/C(=C(\Cl)c2ccccc2)c2ccccc2)cc1 |  | 89.1 µM (active)
COc1ccc2cc3[n+](cc2c1OC)CCc1cc2c(cc1-3)OCO2 |  | 4.32 µM (active)
CCN1C[C@H](C)n2c(c(O)c3c(=O)n(Cc4ccc(F)c(Cl)c4)nc(C(=O)NC)c32)C1=O |  | inactive
Cc1nc(N)nc(N)c1-c1ccc(Cl)c(Cl)c1 |  | 4.85 µM (active)
Cc1cnc(Nc2ccc(F)cc2Cl)nc1-c1c[nH]c(C(=O)NC(CO)c2cccc(Cl)c2)c1 (stereo not drawn) |  | inactive

SMILES | activity change, negative = viability loss | Potency
Cc1[nH]c2ccccc2c1CCNCc1ccc(/C=C/C(=O)NO)cc1 |  | 0.193 µM (active)
COC(C(=O)N1Cc2[nH]nc(NC(=O)c3ccc(N4CCN(C)CC4)cc3)c2C1)c1ccccc1 (stereo not drawn) |  | inactive
Cc1nc(Nc2n[nH]c3c2CN(C(=O)NC(CN(C)C)c2ccccc2)C3(C)C)c2sccc2n1 (stereo not drawn) |  | inactive
Cc1nc2ccc(CN(C)c3ccc(C(=O)NC(CCC(=O)O)C(=O)O)s3)cc2c(=O)[nH]1 (stereo not drawn) |  | inactive
COc1ccc(-c2ccc3c(N4CCOCC4C)nc(N4CCOCC4C)nc3n2)cc1CO (stereo not drawn) |  | inactive
Fc1cc(-c2cccc3ncc(-c4cnn(C5CCNCC5)c4)nc23)cc(F)c1CN1CCOCC1 |  | 34.3 µM (active)
O=c1cc(CN2CCOCC2)occ1OCCCCCSc1ccnc2cc(C(F)(F)F)ccc12 |  | 7.69 µM (active)
CCCC(Nc1nc(-c2ccc(NC(=O)NCC)c(OC)c2)ncc1C)c1cccnc1 (stereo not drawn) |  | 0.432 µM (active)
Cc1nc(NC(=O)N2CCCC2C(N)=O)sc1-c1csc(C(C)(C)C)n1 (stereo not drawn) |  | 21.7 µM (active)
CCCc1nn(C)c2c(=O)[nH]c(-c3cc(S(=O)(=O)N4CCN(C)CC4)ccc3OCC)nc12 |  | inactive
CN1CCN(c2ccc(OC(F)(F)F)c(Nc3ncc4c(n3)-c3c(c(C(N)=O)nn3CCO)CC4)c2)CC1 |  | 0.153 µM (active)
COc1cc2c(NC3CCN(C(C)C)CC3)nc(C3CCCCC3)nc2cc1OCCCN1CCCC1 |  | 10.9 µM (active)
Oc1cn2c(n1)Nc1ccc(Cl)c(Cl)c1C2 |  | inactive
Cc1cc(Nc2cc(N3CCN(C)CC3)nc(/C=C/c3ccccc3)n2)n[nH]1 |  | 24.3 µM (active)
CN[C@@H](C)C(=O)N[C@H]1CN(C(=O)CC(C)C)CC[C@H]2CC[C@@H](C(=O)NC(c3ccccc3)c3ccccc3)N2C1=O |  | inactive
COc1cc2c(cc1-c1c(C)noc1C)ncc1[nH]c(=O)n(C(C)c3ccccn3)c12 (stereo not drawn) |  | 27.3 µM (active)
Cc1cc(C(=O)N2CCN(c3cccc(Cl)c3)CC2)n(-c2ccccc2)n1 |  | 1.72 µM (active)
Nc1ccccc1NC(=O)c1ccc(CNc2nccc(-c3cccnc3)n2)cc1 |  | 1.93 µM (active)
CCOc1ccc(Nc2nc(-c3c(C)nc4ccccn34)cs2)cc1 |  | 0.0243 µM (active)
